HSD17B inhib: inhibitors of human HSD17B10 dehydrogenase | Q99714 | recombinant HSD17B10, NADH fluorescence kinetic | Potency, µM (titrated, usually from 57.1 µM), usual class: inhibitors | 7.6% of 75,000 active;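 also: the protocol describes HADH2 (HSD17B10) and not the HSD17B4 of the title; nearly all actives have a fitted effect of over 70% in size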
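Activity followed as NADH fluorescence increase (ex 360, em 450 nm) every 30 seconds for 4 min, using final 90 uM beta-hydroxybutyryl CoA and 1 mM NAD+. Recombinant His-tagged enzyme, 20 nM, pH 9.0 Tris buffer, 15 min compound preincubation.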
4-MU autofl: compounds fluorescent in 4-MU spectral region; compound autofluorescence, 340/450 nm, 4-MU equivalents; hits give high values; max dye-equivalent concentration, M; 11% of 59,000 active; AID 589; in the data active = max dye-equivalent concentration above about 10 nM; inconclusive = mostly about 1.1 nM to 9.6 nM
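Compounds in 100 mM Tris, pH 8.0, sat 15 min at room temperature before fluorescence was read at 340 nm excitation/450 nm emission; a per-plate six-point 4-MU standard curve converted signals to dye-equivalent concentration at each compound concentration.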
A350 fluor: compound fluoresces in the Alexa 350 spectral region. Compound autofluorescence, 340/450 nm, Alexa 350 dye-equivalents; hits give high values. max dye-equivalent concentration, M. 11% of 59,000 active; in the data active = max dye-equivalent concentration above about 10 nM; inconclusive = mostly about 1.1 nM to 9.6 nM
AID923: qHTS Assay for Allosteric/Competitive Inhibitors of Caspase-1: Spectroscopic Profiling in AFC Spectral Region. compound fluorescence, AFC spectral region (405/520 nm). Potency, µM (top dose mostly 57.5 µM), usual class: activators. 1.1% of 75,000 active. AID 923, 2007
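Baseline compound fluorescence (AFC region, 405 nm ex/520 nm em) taken from the intercept of kinetic reads with 50 nM caspase-1 and 5 uM Ac-WEHD-AFC; normalized to an on-plate AFC standard curve; compounds titrated up to 57 uM.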
HADH2 inhib: blocks human hydroxyacyl-CoA dehydrogenase type II | Q99714 | recombinant HADH2, NADH fluorescence, beta-hydroxybutyryl-CoA | Potency, µM (series often up to 57.1 µM), most hits filed as inhibitors | 3.4% of 73,000 active | AID 886; also: nearly all actives have a fitted effect of over 60% in size
Target sequence (Q99714 whole entry, looked up, one chain of several): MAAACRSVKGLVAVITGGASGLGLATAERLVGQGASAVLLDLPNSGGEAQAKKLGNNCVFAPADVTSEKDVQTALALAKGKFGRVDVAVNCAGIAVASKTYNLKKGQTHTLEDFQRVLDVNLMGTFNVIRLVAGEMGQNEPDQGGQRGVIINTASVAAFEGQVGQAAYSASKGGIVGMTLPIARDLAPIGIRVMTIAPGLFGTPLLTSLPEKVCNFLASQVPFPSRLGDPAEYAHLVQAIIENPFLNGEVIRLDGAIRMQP
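Read-out: 360 nm excitation, 450 nm emission, kinetic over 4 min. Conditions: His-tagged human HADH2 20 nM, pH 9.0 Tris with Tween-20, 1 mM NAD+, 90 uM beta-hydroxybutyryl-CoA.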
CRE-bla Fsk: CRE-bla signaling modulation under forskolin stimulation | Potency, µM (doses to about 38.2 µM), actives largely listed as activators | 2.5% of 71,000 active | CHO CRE-bla reporter (cAMP response element driving beta-lactamase), forskolin EC10, beta-lactamase ratio | AID 662; active = well fitted activation curve with a large enough effect in the signal ratio, with a control signal flat, not every such curve was filed as active; inconclusive = small, poorly fitted or top-dose-only effect, or effect the other way, or a change in a side signal; the % refers to the signal ratio
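Reporter-gene assay: CHO cells with beta-lactamase behind cAMP responsive elements, co-treated with compound and EC10 NKH 477 for 3 hours at 37 degrees Celsius. Activity came from the 460/530 nm CCF4 emission ratio.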
A number is an active result; [ ] = dose if it differs, or a comment. Sampled rows, rich in hits. Any-hit rate of the full collection: about 14%. Unless noted, calls follow the shape of the dose curve; as a rule, active = well fitted curve in the direction sought with a large enough effect; inconclusive = small, poorly fitted or top-dose-only effect, or another doubt; inactive = no such curve, though single readings can be large; an effect the other way counts as inactive or inconclusive.

Screening Cn1c(=O)[nH]c(=O)c2c1nc(SCC(O)CO)n2Cc1ccccc1Cl (configuration not stated) returned HSD17B inhib inactive, 4-MU autofl 1.2e-08M, A350 fluor 1.6e-08M, AID923 inactive, HADH2 inhib inactive and CRE-bla Fsk inconclusive.
`COc1cccc(-c2cc(NCc3ccccc3)ncn2)c1` gave HSD17B inhib 32µM, 4-MU autofl inactive, A350 fluor inactive, AID923 inactive, HADH2 inhib inactive and CRE-bla Fsk inconclusive.
`COc1ccc2nc3sc(C(=O)N4CCN(C)CC4)cc3cc2c1` gave HSD17B inhib 25µM, 4-MU autofl 8.7e-08M, A350 fluor 8.2e-08M, AID923 inactive, HADH2 inhib inactive and CRE-bla Fsk inconclusive.
COc1ccc(C2C3=C(Nc4ncnn42)c2ccccc2CC3)cc1OC (configuration not stated) was read as HSD17B inhib inactive, 4-MU autofl inconclusive, A350 fluor inconclusive, AID923 inactive, HADH2 inhib inconclusive and CRE-bla Fsk inactive.
Screening CCC1=C2CC[C@H]3C(=O)N(CC)C(=O)[C@H]3[C@H]2[C@@]2(Cc3ccccc3)C(=NCC3CC3)OC(=O)N2C1=O returned HSD17B inhib inactive and AID923 inactive.
`CCN(CC)CCCC(C)n1c(-c2ccccc2)nc2c(N(CCOC)CCOC)nc(C)nc21` (configuration not stated) gave HSD17B inhib 32µM, AID923 inactive, HADH2 inhib inactive and CRE-bla Fsk inactive.
CC1(C)OC2CC3C4CCC5=CC(=O)C=C[C@@]5(C)[C@]4(F)C(O)C[C@@]3(C)[C@]2(C(=O)CO)O1 (some centres not stated) was read as HSD17B inhib inactive and AID923 inactive.
Screening COc1cccc(-c2cc(NCc3ccc(OC)cc3OC)ncn2)c1 returned HSD17B inhib inactive, 4-MU autofl inactive, A350 fluor inactive, AID923 inactive, HADH2 inhib inactive and CRE-bla Fsk inconclusive.
For C=CCn1cnc2c(c1=O)c1nc3ccccc3nc1n2-c1ccc(C)cc1 the results were 4-MU autofl 2.9e-08M and A350 fluor 3e-08M.
`N#CCSc1nc2cc(C(=O)N3CCC(C(N)=O)CC3)ccc2c2nc3ccccc3n12` gave HSD17B inhib inactive, 4-MU autofl inactive, A350 fluor inconclusive, AID923 inactive, HADH2 inhib inactive and CRE-bla Fsk 2.5µM.
O=C1c2ccccc2NC(c2ccccc2)N1Cc1ccco1 (configuration not stated) was read as HSD17B inhib 32µM, AID923 inactive, HADH2 inhib 25µM and CRE-bla Fsk inactive.
For CCN(CC)CCCn1c(-c2ccccc2)nc2c(N(CCOC)CCOC)nc(C)nc21 the results were HSD17B inhib 32µM, AID923 inactive, HADH2 inhib inconclusive and CRE-bla Fsk inactive.
For Cc1nn(-c2ccc(F)cc2)c2sc(C(=O)N3CCCCCC3)cc12 the results were HSD17B inhib inactive, 4-MU autofl inactive, A350 fluor inconclusive, AID923 inactive, HADH2 inhib inactive and CRE-bla Fsk 1µM.
For CN1CCN(CCCNC(=O)c2cc3c(=O)n(C)c4ccccc4c3s2)CC1 the results were HSD17B inhib 25µM, AID923 inactive, HADH2 inhib inactive and CRE-bla Fsk inconclusive.
O=C(O)CC[C@@]1(c2ccccc2)NC(=O)NC1=O was read as HSD17B inhib inactive[11.4 µM], 4-MU autofl inactive, A350 fluor inactive, AID923 inactive[11.5 µM], HADH2 inhib inactive[11.4 µM] and CRE-bla Fsk inactive[7.6 µM].
`COc1ccc(OC)c(-c2nc3c(C)n[nH]c(=O)c3[nH]2)c1` gave HSD17B inhib inconclusive, 4-MU autofl 2.5e-08M, A350 fluor 2.6e-08M, AID923 inactive, HADH2 inhib inconclusive and CRE-bla Fsk inactive.
Screening COCCNc1ncnc2ccc(-c3cccc(NS(C)(=O)=O)c3)cc12 returned HSD17B inhib inactive, 4-MU autofl inactive, A350 fluor inactive, AID923 inactive, HADH2 inhib inactive and CRE-bla Fsk inconclusive.
CCOC(=O)/C(C#N)=C1/C=CN(C)C(C)=N1 was read as HSD17B inhib inactive, AID923 inactive, HADH2 inhib inactive and CRE-bla Fsk inactive.
